One may read the residual activity as the signal under treatment as a percentage of the control signal.

Assay [1] deals with Tyrosine-protein kinase SYK (Homo sapiens) (UniProt P43405). The settings on record: at 10 µM.
Assay [2] deals with T1, Serine/threonine-protein kinase TAO1 (Homo sapiens) (UniProt Q7L7X3).
T1 sequence (whole entry): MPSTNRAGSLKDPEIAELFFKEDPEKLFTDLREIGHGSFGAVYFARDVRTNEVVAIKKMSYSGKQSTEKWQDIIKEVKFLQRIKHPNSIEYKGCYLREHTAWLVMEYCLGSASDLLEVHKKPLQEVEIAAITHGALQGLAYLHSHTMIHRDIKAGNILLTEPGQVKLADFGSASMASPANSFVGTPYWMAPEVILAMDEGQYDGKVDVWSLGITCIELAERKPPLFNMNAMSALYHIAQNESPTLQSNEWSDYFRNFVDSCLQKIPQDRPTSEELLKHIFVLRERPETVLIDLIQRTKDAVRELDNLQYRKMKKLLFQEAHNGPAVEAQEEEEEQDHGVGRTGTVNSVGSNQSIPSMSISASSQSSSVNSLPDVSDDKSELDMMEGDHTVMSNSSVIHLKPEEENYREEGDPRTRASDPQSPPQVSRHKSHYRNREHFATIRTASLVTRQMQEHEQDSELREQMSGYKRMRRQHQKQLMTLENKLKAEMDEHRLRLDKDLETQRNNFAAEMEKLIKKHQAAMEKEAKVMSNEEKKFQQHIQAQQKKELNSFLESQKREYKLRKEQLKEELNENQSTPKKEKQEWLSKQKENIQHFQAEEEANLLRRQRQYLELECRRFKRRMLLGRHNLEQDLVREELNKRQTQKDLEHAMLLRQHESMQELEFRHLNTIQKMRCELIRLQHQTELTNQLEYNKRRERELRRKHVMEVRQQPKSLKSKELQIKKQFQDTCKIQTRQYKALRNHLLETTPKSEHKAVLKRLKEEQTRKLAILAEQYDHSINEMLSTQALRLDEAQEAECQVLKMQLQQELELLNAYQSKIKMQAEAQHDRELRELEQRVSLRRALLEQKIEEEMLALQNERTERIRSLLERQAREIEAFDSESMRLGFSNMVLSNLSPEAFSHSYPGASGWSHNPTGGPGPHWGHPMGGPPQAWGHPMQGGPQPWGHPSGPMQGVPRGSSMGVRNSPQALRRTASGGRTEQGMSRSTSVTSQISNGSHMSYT
The settings on record: at 1 µM.

Assay [3] addresses T1, Serine/threonine-protein kinase TAO1 (Homo sapiens). To be noted: at 10 µM.
Assay [4] has as its target T2, Serine/threonine-protein kinase TAO2 (Homo sapiens) (UniProt Q9UL54).
T2 sequence (whole entry): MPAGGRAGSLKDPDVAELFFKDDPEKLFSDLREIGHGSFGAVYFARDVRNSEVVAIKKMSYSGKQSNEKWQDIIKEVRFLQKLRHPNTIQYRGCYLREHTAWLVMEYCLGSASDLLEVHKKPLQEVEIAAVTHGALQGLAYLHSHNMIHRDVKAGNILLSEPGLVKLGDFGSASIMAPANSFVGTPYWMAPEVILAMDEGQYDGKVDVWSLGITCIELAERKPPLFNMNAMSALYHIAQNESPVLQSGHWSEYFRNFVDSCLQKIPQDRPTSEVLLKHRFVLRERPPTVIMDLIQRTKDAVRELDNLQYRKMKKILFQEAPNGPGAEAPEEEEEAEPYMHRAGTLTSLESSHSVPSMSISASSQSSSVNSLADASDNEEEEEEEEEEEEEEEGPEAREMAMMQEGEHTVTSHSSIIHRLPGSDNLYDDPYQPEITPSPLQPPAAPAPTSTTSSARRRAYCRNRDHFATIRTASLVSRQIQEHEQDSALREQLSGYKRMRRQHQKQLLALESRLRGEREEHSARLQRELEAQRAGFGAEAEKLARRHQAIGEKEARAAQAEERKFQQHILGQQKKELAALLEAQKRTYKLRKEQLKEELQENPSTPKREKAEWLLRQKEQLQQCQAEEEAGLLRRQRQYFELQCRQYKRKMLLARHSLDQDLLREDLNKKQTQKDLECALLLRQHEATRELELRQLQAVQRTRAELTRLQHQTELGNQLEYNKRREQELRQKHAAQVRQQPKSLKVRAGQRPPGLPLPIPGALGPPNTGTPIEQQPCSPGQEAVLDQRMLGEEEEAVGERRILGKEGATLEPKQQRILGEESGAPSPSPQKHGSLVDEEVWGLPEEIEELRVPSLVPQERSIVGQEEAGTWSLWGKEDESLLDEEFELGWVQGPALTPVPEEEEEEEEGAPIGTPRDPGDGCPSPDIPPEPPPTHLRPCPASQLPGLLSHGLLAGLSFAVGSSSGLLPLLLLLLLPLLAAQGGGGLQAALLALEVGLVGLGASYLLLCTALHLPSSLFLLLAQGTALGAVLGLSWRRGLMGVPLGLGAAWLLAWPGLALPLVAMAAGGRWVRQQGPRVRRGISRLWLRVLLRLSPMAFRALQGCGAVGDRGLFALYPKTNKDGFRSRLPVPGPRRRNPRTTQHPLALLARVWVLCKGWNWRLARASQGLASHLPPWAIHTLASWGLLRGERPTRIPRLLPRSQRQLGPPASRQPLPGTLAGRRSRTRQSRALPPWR
The settings on record: at 1 µM.

For assay [5], the target named is T2, Serine/threonine-protein kinase TAO2 (Homo sapiens). The settings on record: at 10 µM.
The target of assay [6] is T3, Serine/threonine-protein kinase TAO3 (Homo sapiens) (UniProt Q9H2K8).
T3 sequence (whole entry): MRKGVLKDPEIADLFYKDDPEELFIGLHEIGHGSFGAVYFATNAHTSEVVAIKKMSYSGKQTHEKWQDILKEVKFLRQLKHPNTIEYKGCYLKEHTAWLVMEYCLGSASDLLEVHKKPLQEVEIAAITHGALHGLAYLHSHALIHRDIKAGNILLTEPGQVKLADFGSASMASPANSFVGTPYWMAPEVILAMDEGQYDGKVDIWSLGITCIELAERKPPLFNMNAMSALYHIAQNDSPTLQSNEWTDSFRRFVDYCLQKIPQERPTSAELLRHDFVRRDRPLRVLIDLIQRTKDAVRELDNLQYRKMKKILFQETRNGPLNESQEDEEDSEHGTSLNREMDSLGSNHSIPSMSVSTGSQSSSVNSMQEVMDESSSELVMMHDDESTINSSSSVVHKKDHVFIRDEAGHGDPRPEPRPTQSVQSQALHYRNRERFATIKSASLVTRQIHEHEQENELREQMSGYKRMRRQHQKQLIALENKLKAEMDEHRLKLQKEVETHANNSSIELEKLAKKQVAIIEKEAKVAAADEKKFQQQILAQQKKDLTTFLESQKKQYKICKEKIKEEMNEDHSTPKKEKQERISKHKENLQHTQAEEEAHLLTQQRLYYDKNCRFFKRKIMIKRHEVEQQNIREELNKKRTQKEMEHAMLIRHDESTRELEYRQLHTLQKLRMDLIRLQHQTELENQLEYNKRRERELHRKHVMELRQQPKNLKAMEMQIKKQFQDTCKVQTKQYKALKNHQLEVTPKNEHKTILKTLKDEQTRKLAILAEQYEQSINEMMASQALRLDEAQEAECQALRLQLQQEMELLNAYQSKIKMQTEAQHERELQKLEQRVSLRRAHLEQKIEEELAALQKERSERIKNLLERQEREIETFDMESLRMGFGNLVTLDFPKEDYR
To be noted: at 1 µM.

For assay [7], the target named is T3, Serine/threonine-protein kinase TAO3 (Homo sapiens). The settings on record: at 10 µM.
In assay [8] the target is T4, Serine/threonine-protein kinase TBK1 (Homo sapiens) (UniProt Q9UHD2).
T4 sequence (whole entry): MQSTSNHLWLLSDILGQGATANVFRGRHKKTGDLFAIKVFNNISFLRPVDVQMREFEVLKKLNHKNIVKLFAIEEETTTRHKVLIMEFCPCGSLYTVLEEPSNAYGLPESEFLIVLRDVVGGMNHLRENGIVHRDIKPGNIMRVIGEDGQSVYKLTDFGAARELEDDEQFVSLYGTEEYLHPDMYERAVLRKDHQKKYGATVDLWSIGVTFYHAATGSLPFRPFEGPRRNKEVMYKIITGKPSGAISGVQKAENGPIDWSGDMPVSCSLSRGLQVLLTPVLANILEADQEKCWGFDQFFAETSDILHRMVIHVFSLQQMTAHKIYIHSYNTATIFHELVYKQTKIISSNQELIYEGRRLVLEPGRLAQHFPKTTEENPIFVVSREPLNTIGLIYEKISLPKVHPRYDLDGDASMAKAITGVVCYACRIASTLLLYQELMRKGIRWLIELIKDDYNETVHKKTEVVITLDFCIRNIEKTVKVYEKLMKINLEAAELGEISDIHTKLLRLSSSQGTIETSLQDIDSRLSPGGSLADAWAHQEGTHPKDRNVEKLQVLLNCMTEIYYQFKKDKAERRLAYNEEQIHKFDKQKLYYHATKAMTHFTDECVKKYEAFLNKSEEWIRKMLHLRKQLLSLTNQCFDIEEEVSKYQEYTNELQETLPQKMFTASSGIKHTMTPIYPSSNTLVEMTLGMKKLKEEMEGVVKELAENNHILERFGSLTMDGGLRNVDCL
The settings on record: at 1 µM.

The target of assay [9] is T4, Serine/threonine-protein kinase TBK1 (Homo sapiens). The settings on record: at 10 µM.
Assay [10] addresses T5, TGF-beta receptor type-1 (Homo sapiens) (UniProt P36897).
T5 sequence (whole entry): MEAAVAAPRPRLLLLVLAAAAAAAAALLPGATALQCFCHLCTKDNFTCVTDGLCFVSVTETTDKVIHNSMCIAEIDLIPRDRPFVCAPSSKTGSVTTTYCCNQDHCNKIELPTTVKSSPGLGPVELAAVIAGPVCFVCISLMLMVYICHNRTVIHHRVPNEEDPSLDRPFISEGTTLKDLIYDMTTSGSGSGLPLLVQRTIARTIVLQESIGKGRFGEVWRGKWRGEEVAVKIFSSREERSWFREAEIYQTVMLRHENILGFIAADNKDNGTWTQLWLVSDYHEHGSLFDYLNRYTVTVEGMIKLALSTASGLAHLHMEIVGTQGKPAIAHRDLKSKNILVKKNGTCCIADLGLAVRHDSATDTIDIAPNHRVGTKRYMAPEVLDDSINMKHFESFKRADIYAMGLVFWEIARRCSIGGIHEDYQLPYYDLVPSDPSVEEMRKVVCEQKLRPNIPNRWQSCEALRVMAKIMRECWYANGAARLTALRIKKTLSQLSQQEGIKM
The settings on record: at 1 µM.

The target in assay [11] is Insulin-like growth factor 1 receptor (Homo sapiens) (UniProt P08069). To be noted: at 1 µM.
Assay [12] shares this target. The settings on record: at 10 µM.
Assay [13] has as its target T6, Inhibitor of nuclear factor kappa-B kinase subunit alpha (Homo sapiens) (UniProt O15111).
T6 sequence (whole entry): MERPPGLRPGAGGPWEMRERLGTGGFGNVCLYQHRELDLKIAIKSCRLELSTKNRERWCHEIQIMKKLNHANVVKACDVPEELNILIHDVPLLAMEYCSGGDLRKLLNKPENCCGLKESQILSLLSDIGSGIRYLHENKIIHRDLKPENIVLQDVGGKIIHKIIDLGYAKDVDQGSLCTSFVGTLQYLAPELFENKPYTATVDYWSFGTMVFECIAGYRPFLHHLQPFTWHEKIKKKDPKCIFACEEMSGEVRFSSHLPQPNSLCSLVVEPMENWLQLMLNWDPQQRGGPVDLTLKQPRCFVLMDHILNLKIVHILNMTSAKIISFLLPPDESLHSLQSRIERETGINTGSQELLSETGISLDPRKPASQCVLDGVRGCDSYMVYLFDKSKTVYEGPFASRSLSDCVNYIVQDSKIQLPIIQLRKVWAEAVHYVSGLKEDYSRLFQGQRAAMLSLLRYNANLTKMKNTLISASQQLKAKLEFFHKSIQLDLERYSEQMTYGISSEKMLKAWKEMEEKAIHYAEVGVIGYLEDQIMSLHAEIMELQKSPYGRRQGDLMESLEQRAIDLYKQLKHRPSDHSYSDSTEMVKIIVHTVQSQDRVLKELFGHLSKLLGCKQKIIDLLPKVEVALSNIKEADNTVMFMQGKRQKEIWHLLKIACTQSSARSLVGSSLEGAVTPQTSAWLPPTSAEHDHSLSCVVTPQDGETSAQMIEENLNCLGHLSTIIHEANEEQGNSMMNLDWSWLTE
The settings on record: at 1 µM.

Assay [14] has as its target T6, Inhibitor of nuclear factor kappa-B kinase subunit alpha (Homo sapiens). To be noted: at 10 µM.
The target of assay [15] is T7, Inhibitor of nuclear factor kappa-B kinase subunit beta (Homo sapiens) (UniProt O14920).
T7 sequence (whole entry): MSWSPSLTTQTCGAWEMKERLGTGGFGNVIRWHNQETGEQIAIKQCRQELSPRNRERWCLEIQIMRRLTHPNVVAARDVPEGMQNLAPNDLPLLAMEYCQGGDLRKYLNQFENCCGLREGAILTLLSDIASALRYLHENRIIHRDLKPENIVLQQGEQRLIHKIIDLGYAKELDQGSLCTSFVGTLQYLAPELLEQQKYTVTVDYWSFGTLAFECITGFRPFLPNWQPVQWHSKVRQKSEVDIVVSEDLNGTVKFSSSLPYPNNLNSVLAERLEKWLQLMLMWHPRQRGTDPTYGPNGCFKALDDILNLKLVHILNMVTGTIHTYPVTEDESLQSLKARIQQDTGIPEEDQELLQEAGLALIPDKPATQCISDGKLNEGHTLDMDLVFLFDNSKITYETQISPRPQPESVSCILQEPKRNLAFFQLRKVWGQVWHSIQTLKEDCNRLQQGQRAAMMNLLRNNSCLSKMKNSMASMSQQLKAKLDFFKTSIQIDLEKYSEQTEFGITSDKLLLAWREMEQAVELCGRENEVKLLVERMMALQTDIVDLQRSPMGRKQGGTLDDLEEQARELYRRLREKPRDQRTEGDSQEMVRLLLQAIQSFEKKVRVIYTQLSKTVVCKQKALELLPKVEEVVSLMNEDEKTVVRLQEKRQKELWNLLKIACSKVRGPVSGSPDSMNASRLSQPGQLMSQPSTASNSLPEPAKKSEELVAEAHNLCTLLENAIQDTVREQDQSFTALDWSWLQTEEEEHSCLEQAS
To be noted: at 10 µM.

Assay [16] concerns the target Insulin receptor (Homo sapiens) (UniProt P06213). The settings on record: at 1 µM.

Insulin-like growth factor 1 receptor (Homo sapiens), sequence (P08069 31-736 limits assumed): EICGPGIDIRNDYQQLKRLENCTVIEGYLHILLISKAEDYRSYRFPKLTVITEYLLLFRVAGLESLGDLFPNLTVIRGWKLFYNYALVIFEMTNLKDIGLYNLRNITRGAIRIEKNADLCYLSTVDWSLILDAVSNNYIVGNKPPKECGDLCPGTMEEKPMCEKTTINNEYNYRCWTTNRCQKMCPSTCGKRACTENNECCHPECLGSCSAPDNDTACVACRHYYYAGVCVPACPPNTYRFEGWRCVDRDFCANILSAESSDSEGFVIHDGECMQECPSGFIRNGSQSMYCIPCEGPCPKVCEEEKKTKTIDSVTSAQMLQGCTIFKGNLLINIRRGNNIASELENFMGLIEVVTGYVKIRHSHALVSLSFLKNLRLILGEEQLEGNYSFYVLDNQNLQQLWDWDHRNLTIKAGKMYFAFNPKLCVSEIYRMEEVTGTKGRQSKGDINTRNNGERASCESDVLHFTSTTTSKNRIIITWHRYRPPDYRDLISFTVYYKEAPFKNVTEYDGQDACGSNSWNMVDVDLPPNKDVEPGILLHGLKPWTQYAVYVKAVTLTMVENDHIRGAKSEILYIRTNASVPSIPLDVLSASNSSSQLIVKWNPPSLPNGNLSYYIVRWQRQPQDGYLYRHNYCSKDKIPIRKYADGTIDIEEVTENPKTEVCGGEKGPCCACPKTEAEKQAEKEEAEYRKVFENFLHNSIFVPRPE
Insulin-like growth factor 1 receptor (Homo sapiens), sequence (P08069 741-1367 limits assumed): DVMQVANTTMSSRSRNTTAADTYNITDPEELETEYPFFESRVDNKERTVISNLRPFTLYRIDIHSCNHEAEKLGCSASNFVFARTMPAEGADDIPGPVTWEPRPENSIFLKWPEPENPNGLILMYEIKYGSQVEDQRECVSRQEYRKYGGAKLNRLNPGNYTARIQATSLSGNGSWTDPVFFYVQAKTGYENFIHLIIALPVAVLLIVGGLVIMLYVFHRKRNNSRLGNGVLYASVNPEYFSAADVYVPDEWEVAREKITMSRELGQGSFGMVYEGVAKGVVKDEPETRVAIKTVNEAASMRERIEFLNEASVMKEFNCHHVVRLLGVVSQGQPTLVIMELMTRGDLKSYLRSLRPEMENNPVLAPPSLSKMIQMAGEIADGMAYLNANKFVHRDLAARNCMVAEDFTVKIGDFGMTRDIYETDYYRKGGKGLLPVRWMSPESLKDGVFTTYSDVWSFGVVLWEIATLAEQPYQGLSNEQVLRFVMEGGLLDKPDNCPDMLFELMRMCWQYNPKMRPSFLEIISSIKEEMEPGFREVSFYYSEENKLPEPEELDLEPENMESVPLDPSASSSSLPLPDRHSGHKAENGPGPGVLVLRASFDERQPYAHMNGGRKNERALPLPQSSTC
Insulin receptor (Homo sapiens), sequence (P06213 28-758 limits assumed): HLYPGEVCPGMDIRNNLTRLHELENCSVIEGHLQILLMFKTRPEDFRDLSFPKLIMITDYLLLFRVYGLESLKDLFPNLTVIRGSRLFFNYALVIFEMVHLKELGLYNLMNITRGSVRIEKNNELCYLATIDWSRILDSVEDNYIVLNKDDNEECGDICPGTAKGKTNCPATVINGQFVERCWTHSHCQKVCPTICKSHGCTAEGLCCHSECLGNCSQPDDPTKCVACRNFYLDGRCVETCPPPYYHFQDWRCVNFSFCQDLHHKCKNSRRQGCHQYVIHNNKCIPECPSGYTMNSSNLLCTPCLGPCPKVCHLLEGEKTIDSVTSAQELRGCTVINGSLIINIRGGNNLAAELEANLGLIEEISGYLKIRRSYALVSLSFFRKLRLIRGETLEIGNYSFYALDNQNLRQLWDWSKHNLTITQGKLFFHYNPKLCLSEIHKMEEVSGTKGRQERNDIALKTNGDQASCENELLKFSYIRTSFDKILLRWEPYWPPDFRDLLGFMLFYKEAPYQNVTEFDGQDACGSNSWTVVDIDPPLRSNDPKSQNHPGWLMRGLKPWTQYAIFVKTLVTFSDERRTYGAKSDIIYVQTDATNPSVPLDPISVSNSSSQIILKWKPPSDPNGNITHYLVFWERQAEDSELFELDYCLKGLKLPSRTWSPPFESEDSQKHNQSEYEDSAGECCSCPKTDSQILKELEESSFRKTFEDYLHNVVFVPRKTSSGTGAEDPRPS
Insulin receptor (Homo sapiens), sequence (P06213 763-1382 limits assumed): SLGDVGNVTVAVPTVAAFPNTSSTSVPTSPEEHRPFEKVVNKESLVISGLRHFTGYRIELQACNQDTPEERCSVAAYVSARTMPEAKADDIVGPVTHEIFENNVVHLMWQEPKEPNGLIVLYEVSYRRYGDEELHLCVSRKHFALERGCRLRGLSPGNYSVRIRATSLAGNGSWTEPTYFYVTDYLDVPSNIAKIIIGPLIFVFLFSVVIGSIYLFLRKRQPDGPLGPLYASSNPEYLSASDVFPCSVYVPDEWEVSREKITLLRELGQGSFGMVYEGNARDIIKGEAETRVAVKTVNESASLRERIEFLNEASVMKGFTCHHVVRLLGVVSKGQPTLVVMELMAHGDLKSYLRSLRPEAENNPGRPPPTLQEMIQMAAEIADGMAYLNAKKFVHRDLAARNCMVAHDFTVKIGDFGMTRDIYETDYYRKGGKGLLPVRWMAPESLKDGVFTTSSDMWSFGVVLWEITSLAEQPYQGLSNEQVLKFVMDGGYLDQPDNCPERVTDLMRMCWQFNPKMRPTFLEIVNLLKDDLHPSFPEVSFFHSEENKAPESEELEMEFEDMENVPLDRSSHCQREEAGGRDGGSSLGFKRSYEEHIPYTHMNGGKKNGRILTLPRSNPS

As for `CO[C@@H]1[C@H](N(C)C(=O)c2ccccc2)C[C@H]2O[C@]1(C)n1c3ccccc3c3c4c(c5c6ccccc6n2c5c31)C(=O)NC4`, the residual activity in assay [1] stood at 3%; in [2], 50%; in [3], 17%; in assay [4], 83%; in [5] it was 47%; in assay [6] it was 42%. The residual activity was determined as 29% in assay [7]; 2% in assay [8]; 1% in assay [9]; 85% in assay [10]; 92% in [11]; 84% in [12]. In addition, the residual activity turned out to be 101% in assay [13], 91% in assay [14], 84% in [15] and 87% in assay [16].

The values are drawn from ChEMBL document CHEMBL2218924, “A broad activity screen in support of a chemogenomic map for kinase signalling research and drug discovery” (Biochem J, 2013).
